Data: publication PMC7862700, “An all-to-all approach to the identification of sequence-specific readers for epigenetic DNA modifications on cytosine”

How the values were obtained:
Assay in all cases: DAPPL (digital affinity profiling via proximity ligation, sequencing); 10 mM Tris-HCl pH 7.5, 50 mM NaCl, 1 mM DTT, 4% glycerol, room temperature, 30 min; GST-TFs on glutathione beads, 16-mer random dsDNA library, 0.1% formaldehyde crosslink after washing; high values mean tight binding
FLI1 = target: T1, FLI1 (Homo sapiens, UniProt Q01543 1-452); details: protein: recombinant; tags: N-terminal GST; dsDNA, one strand shown
T1 sequence: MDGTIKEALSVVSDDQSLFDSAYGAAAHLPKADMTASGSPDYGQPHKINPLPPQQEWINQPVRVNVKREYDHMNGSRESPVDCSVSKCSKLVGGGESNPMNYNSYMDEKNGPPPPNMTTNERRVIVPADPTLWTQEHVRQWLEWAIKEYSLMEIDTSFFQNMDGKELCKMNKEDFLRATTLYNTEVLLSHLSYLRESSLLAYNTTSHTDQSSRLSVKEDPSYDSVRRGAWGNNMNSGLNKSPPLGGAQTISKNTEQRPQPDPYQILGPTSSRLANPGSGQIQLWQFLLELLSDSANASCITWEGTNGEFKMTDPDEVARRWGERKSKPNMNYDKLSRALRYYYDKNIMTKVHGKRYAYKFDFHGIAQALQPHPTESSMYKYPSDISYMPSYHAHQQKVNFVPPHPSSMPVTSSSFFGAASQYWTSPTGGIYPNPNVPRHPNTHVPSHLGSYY
In short: (§1)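 Pools were built from human transcription factors expressed in yeast as GST fusions, captured on glutathione beads and DNA-barcoded, along with a tag-only sample. Incubation with 200 nmole of a 16-mer random double-stranded DNA library lasted 30 min at room temperature in Tris/NaCl/DTT/glycerol buffer, and was followed by washing, 0.1% formaldehyde crosslinking, proximity ligation, PCR amplification and Illumina NextSeq500 sequencing. Binding signal is the quotient of each hexamer's read frequency for a factor and its frequency for the tag-only sample.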

ELK1 = target: T2, ELK1 (Homo sapiens, UniProt P19419 1-428); details: protein: recombinant; tags: N-terminal GST; dsDNA, one strand shown
T2 sequence: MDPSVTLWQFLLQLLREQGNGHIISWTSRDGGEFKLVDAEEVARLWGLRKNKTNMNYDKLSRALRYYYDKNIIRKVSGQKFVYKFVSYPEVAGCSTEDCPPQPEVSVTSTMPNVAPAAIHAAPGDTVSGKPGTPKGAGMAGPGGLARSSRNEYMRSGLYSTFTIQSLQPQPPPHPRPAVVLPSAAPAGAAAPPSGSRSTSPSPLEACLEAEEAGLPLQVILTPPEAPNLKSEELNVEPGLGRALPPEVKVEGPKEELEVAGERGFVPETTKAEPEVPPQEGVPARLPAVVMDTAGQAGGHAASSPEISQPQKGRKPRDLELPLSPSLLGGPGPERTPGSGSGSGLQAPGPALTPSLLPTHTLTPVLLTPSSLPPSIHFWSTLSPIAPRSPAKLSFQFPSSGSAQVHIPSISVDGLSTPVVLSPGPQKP
In short: as §1

GABPA = target: T3, GABPA (Homo sapiens, UniProt Q06546 1-454); details: protein: recombinant; tags: N-terminal GST; dsDNA, one strand shown
T3 sequence: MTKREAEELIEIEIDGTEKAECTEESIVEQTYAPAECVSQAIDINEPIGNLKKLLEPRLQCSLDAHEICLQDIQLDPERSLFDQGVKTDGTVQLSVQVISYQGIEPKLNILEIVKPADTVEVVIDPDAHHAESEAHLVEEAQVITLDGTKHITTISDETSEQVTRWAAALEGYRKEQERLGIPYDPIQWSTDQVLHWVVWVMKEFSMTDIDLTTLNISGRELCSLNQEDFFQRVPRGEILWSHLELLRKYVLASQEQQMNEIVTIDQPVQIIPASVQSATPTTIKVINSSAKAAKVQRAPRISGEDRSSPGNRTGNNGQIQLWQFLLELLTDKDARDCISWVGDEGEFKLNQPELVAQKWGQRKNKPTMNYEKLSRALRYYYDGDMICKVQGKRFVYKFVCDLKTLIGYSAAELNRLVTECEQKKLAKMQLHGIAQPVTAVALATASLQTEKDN
In short: as §1

ERG = target: T4, ERG (Homo sapiens, UniProt P11308 1-479); details: protein: recombinant; tags: N-terminal GST; dsDNA, one strand shown
T4 sequence: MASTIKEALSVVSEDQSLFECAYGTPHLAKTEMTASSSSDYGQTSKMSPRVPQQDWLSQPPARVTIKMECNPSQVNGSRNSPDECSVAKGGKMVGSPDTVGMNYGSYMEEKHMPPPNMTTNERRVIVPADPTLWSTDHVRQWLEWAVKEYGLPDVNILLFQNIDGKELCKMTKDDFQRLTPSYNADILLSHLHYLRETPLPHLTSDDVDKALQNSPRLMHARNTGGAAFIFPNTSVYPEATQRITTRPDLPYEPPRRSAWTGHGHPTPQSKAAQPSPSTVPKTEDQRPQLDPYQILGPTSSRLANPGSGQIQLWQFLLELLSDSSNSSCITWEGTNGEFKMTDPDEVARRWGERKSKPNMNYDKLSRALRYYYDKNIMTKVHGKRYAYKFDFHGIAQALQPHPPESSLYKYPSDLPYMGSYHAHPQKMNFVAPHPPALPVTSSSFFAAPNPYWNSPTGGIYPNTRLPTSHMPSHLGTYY
In short: as §1

ELF1 = ELF1 (Homo sapiens, UniProt P32519 1-619); details: protein: recombinant; tags: N-terminal GST; dsDNA, one strand shown
ELF1, sequence (P32519 whole entry): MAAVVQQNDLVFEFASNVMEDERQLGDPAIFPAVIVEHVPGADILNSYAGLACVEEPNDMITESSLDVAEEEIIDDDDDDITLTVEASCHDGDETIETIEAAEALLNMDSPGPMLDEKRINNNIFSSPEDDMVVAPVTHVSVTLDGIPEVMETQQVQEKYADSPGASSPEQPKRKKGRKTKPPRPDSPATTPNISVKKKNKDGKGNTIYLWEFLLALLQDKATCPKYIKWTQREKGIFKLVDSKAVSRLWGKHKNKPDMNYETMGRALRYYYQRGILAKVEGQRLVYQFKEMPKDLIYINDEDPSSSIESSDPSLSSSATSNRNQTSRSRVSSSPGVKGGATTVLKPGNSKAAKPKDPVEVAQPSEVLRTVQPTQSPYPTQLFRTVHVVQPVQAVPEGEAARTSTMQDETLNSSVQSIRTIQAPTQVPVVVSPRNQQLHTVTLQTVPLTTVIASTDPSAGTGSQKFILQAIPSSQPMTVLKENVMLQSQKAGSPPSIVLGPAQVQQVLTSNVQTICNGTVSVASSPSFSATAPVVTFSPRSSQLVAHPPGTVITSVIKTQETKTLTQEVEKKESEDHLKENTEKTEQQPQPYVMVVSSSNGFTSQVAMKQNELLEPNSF
In short: as §1

EHF = target: T5, EHF (Homo sapiens, UniProt Q9NZC4 1-300); details: protein: recombinant; tags: N-terminal GST; dsDNA, one strand shown
T5 sequence: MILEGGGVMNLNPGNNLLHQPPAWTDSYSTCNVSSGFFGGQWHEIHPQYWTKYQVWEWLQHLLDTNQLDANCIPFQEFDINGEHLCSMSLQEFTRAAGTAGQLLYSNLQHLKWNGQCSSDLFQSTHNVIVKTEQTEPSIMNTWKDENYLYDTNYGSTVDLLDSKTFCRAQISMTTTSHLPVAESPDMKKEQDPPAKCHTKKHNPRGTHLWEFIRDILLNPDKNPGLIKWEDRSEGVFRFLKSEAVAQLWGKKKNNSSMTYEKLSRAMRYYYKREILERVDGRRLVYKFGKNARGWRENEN
In short: as §1

SPI1 = SPI1 (Homo sapiens, UniProt P17947 1-270); details: protein: recombinant; tags: N-terminal GST; dsDNA, one strand shown
In short: as §1

SPIB = SPIB (Homo sapiens, UniProt Q01892 1-262); details: protein: recombinant; tags: N-terminal GST; dsDNA, one strand shown
SPIB, sequence (Q01892 whole entry): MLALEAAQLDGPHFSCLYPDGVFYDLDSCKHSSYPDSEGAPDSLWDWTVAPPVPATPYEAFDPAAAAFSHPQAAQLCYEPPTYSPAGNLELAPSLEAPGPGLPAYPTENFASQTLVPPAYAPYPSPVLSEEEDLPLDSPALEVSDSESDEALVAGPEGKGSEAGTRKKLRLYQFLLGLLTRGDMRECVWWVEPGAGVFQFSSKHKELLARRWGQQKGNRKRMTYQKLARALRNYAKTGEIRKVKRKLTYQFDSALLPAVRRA
In short: as §1

ELK3 = target: T6, ELK3 (Homo sapiens, UniProt P41970 1-407); details: protein: recombinant; tags: N-terminal GST; dsDNA, one strand shown
T6 sequence: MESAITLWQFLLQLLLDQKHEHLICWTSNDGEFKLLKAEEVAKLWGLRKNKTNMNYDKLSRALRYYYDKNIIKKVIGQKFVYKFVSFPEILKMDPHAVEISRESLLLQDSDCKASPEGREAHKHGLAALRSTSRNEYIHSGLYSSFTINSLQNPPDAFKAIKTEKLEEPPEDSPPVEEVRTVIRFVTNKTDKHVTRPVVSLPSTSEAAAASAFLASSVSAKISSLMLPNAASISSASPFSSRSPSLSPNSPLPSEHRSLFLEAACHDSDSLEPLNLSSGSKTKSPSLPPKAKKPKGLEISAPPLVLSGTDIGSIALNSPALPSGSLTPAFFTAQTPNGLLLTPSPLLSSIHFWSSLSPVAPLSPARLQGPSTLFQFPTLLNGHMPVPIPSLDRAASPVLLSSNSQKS
In short: as §1

FEV = target: T7, FEV (Homo sapiens, UniProt Q99581 1-238); details: protein: recombinant; tags: N-terminal GST; dsDNA, one strand shown
T7 sequence: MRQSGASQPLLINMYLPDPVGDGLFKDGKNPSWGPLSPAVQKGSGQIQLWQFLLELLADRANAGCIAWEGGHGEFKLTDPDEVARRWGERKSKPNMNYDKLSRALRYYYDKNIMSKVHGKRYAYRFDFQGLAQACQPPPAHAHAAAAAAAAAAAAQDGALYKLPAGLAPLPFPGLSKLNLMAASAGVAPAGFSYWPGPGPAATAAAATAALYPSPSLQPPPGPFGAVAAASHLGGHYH
In short: as §1

ETV5 = ETV5 (Homo sapiens, UniProt P41161 1-510); details: protein: recombinant; tags: N-terminal GST; dsDNA, one strand shown
ETV5, sequence (P41161 whole entry): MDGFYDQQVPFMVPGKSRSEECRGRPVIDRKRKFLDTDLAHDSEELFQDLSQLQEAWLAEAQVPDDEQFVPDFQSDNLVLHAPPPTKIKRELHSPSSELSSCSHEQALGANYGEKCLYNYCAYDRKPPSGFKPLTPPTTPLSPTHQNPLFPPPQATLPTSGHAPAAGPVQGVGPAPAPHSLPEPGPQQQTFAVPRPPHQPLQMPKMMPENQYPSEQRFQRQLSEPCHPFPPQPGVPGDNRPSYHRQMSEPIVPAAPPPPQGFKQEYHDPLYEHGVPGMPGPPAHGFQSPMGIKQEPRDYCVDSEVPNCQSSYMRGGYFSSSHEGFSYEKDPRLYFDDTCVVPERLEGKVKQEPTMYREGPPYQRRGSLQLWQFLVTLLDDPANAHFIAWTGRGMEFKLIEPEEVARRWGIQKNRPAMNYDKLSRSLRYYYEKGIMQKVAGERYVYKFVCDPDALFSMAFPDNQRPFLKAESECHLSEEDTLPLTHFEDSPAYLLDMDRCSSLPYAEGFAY
In short: as §1

HSF1 = HSF1 (Homo sapiens, UniProt Q00613 1-529); details: protein: recombinant; tags: N-terminal GST; chain copies: 3; dsDNA, one strand shown
HSF1, sequence (Q00613 whole entry): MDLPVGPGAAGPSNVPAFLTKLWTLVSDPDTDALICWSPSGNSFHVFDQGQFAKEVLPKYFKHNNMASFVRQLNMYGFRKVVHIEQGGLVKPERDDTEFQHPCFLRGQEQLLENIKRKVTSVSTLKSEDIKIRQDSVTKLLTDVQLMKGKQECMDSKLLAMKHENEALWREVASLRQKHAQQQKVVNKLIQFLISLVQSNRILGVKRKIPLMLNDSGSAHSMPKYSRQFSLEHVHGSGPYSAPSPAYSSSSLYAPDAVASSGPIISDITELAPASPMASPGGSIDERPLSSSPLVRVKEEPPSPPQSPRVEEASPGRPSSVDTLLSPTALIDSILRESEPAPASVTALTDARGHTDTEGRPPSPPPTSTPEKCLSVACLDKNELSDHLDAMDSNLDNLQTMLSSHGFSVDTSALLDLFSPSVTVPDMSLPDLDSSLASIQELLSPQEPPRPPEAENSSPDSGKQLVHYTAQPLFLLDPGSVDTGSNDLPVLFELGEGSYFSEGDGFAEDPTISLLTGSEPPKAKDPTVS
In short: as §1

SPIC = target: T8, SPIC (Homo sapiens, UniProt Q8N5J4 1-248); details: protein: recombinant; tags: N-terminal GST; dsDNA, one strand shown
T8 sequence: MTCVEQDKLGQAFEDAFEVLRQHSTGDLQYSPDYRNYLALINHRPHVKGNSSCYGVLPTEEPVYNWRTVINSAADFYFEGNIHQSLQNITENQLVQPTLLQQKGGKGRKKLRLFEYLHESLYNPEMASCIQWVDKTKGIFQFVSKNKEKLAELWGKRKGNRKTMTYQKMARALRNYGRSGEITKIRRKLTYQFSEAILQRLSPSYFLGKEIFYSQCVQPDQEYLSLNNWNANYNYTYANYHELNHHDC
In short: as §1

ELF4 = ELF4 (Homo sapiens, UniProt Q99607 1-663); details: protein: recombinant; tags: N-terminal GST; dsDNA, one strand shown
ELF4, sequence (Q99607 whole entry): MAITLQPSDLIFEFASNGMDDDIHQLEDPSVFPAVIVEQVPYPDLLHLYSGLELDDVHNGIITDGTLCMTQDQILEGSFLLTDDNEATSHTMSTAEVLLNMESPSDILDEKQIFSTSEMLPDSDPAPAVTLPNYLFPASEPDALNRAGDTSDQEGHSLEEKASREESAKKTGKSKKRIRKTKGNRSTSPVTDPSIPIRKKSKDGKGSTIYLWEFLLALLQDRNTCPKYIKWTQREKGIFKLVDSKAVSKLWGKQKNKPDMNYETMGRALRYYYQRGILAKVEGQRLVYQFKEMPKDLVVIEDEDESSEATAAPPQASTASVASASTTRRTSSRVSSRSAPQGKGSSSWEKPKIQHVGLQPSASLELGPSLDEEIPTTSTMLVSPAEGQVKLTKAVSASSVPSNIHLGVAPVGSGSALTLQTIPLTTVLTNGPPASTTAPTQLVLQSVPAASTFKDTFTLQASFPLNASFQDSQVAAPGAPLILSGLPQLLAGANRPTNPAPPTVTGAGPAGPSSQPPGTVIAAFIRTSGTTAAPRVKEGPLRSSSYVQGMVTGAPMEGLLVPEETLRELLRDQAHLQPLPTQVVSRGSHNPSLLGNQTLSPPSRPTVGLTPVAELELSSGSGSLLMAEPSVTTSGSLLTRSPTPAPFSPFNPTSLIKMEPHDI
In short: as §1

ELK4 = target: T9, ELK4 (Homo sapiens, UniProt P28324-2 1-405); details: protein: recombinant; tags: N-terminal GST; dsDNA, one strand shown
T9 sequence: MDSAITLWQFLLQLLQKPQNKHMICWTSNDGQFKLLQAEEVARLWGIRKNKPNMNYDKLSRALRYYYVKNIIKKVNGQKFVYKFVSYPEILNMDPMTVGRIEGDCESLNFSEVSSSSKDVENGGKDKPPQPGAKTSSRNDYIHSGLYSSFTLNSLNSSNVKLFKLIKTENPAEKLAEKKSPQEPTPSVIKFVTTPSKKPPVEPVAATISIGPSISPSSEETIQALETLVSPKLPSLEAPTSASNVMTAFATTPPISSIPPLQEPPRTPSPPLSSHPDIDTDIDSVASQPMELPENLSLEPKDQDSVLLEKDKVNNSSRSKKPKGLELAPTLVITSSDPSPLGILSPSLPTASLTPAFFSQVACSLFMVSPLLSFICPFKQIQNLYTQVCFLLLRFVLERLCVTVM
In short: as §1

ETV2 = target: T10, ETV2 (Homo sapiens, UniProt O00321 1-342); details: protein: recombinant; tags: N-terminal GST; dsDNA, one strand shown
T10 sequence: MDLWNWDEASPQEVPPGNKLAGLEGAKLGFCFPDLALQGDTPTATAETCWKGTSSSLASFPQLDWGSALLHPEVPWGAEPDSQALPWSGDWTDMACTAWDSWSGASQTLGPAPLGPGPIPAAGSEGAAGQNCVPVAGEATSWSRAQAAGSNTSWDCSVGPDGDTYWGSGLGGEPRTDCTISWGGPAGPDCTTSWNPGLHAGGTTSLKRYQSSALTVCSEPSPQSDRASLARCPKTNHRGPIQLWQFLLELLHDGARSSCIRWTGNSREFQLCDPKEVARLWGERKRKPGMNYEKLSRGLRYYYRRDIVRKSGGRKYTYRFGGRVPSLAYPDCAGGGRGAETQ
In short: as §1

ELF3 = target: T11, ELF3 (Homo sapiens, UniProt P78545 1-371); details: protein: recombinant; tags: N-terminal GST; dsDNA, one strand shown
T11 sequence: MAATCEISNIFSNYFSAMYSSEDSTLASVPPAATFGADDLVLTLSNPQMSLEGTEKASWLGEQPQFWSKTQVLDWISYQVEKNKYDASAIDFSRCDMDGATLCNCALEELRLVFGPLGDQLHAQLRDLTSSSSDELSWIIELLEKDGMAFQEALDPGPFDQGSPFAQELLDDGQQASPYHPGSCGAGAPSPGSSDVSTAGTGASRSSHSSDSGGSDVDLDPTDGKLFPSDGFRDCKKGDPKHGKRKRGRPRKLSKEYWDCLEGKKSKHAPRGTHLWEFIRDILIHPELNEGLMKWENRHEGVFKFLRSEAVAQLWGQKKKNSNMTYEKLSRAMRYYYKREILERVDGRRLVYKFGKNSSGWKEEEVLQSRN
In short: as §1

CRX = CRX (Homo sapiens, UniProt O43186 1-299); details: protein: recombinant; tags: N-terminal GST; dsDNA, one strand shown
CRX, sequence (O43186 whole entry): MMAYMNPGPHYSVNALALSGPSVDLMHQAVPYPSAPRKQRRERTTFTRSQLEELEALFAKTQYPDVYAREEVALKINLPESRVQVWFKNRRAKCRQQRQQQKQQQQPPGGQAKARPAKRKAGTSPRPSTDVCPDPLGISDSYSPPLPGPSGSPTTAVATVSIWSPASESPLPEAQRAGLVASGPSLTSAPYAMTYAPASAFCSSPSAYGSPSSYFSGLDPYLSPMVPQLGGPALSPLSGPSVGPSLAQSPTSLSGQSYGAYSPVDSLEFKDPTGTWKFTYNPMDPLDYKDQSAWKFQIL
In short: as §1

ETV1 = ETV1 (Homo sapiens, UniProt P50549 1-477); details: protein: recombinant; tags: N-terminal GST; dsDNA, one strand shown
ETV1, sequence (P50549 whole entry): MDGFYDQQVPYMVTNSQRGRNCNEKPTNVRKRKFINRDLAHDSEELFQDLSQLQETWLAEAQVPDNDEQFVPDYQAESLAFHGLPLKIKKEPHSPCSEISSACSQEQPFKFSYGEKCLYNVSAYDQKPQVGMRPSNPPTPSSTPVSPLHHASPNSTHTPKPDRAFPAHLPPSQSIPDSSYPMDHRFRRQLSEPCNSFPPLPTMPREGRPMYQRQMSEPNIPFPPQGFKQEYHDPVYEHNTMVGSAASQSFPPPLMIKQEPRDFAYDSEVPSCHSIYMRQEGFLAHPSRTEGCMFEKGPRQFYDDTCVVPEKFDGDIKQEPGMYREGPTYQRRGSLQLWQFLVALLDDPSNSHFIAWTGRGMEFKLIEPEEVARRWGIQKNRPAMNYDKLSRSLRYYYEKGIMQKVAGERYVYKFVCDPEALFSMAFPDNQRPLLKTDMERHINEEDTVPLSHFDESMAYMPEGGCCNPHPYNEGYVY
In short: as §1

## ACCTTA
FLI1
  binding signal: 1.34 fold enrichment (6-mer frequency, TF over GST control)
ELK1
  binding signal: 1.24 fold enrichment (6-mer frequency, TF over GST control)
GABPA
  binding signal: 1.19 fold enrichment (6-mer frequency, TF over GST control)
ERG
  binding signal: 1.3 fold enrichment (6-mer frequency, TF over GST control)
ELF1
  binding signal: 1.2 fold enrichment (6-mer frequency, TF over GST control)
EHF
  binding signal: 1.24 fold enrichment (6-mer frequency, TF over GST control)
SPI1
  binding signal: 1.24 fold enrichment (6-mer frequency, TF over GST control)
SPIB
  binding signal: 1.21 fold enrichment (6-mer frequency, TF over GST control)
ELK3
  binding signal: 1.13 fold enrichment (6-mer frequency, TF over GST control)
FEV
  binding signal: 1.27 fold enrichment (6-mer frequency, TF over GST control)
ETV5
  binding signal: 1.23 fold enrichment (6-mer frequency, TF over GST control)
HSF1
  binding signal: 1.19 fold enrichment (6-mer frequency, TF over GST control)
SPIC
  binding signal: 1.11 fold enrichment (6-mer frequency, TF over GST control)
ELF4
  binding signal: 1.24 fold enrichment (6-mer frequency, TF over GST control)
ELK4
  binding signal: 1.32 fold enrichment (6-mer frequency, TF over GST control)
ETV2
  binding signal: 1.32 fold enrichment (6-mer frequency, TF over GST control)
ELF3
  binding signal: 1.22 fold enrichment (6-mer frequency, TF over GST control)
CRX
  binding signal: 1.43 fold enrichment (6-mer frequency, TF over GST control)
ETV1
  binding signal: 1.4 fold enrichment (6-mer frequency, TF over GST control)
